Source: PubChem BioAssay (EPA / NIEHS)
“And” between values parts separate entries of the source, which are not always exact repeats. Equal entries are not always repeated. Records with an inconclusive call do not appear. Some compounds were tested as several samples or in several runs, with calls that do not always agree. The source made the active and inactive calls. How the source made its calls, unless noted: active means hit-call score of the fitted dose curve at least 0.9, where 1 is the maximum; inactive means score below 0.9.

Legend:
[1] = read-out: Secreted IgG (sIgG), gene 3500; test: BSK_BT_sIgG: BioMAP Diversity Plus: BT Assay for Secreted IgG (sIgG) Biomarker Activity (AID 2284226); details: primary human B cells with PBMC
Procedure, shortened: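 Read-out: ELISA for secreted IgG after 24 h of chemical exposure in a B cell plus PBMC co-culture. Values reflect upward-direction fitting against DMSO negative controls.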

[2] = BSK_BT_Bcell_Proliferation: Viability Assessment in the BioMAP Diversity Plus: BT Assay for B cell Proliferation (AID 2284227); details: primary human B cells with PBMC
Procedure, shortened: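 Read-out is absorbance at 560 nm from sulforhodamine B staining of total protein, reflecting relative cell numbers in a human B cell and PBMC co-culture after 72 h of chemical exposure. Values were referenced to DMSO.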

[3] = read-out: Interleukin 6 (IL6), IL6 (gene 3569); test: BSK_BT_xIL6: BioMAP Diversity Plus: BT Assay for Interleukin 6 (IL6) Biomarker Activity (AID 2284228); details: primary human B cells with PBMC
Procedure, shortened: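 B cells and peripheral blood mononuclear cells (human primary co-culture) were dosed with chemical, and after 24 h IL-6 released into the medium was measured by Luminex xMAP. Responses were analysed as gain of signal over DMSO control.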

[4] = read-out: Interleukin 17A (IL17A), IL17A (gene 3605); test: BSK_BT_xIL17A: BioMAP Diversity Plus: BT Assay for Interleukin 17A (IL17A) Biomarker Activity (AID 2284229); details: primary human B cells with PBMC
Procedure, shortened: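 Secreted IL-17A was the measured endpoint, read by Luminex xMAP multiplex in supernatants of a human B cell/PBMC co-culture harvested 24 h after chemical dosing. Signal increase relative to DMSO defined activity.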

[5] = read-out: Tumor necrosis factor (Homo sapiens) (UniProt P01375); test: BSK_BT_xTNFa: BioMAP Diversity Plus: BT Assay for Tumor necrosis factor alpha (TNF-alpha) Biomarker Activity (AID 2284230); details: primary human B cells with PBMC
Procedure, shortened: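 Human primary co-culture of B cells and peripheral blood mononuclear cells; TNF-alpha in supernatant, 24 h post-dose, Luminex multiplex; DMSO = baseline.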

[6] = read-out: Vascular cell adhesion molecule 1 (VCAM1), VCAM1 (gene 7412); test: BSK_MyoF_VCAM1: BioMAP Diversity Plus: MyoF Assay for Vascular cell adhesion molecule 1 (VCAM1) Biomarker Activity (AID 2284231); details: primary human lung fibroblasts
Procedure, shortened: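 ELISA read-out of VCAM-1 on human lung fibroblasts 24 h after chemical treatment, with positive-direction curve fitting relative to DMSO controls. Parallel cultures were stained with sulforhodamine B for total protein to flag overt cytotoxicity.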

[7] = read-out: Collagen I, COL1A1 (gene 1277); test: BSK_MyoF_CollagenI: BioMAP Diversity Plus: MyoF Assay for Collagen I Biomarker Activity (AID 2284238); details: primary human lung fibroblasts
Procedure, shortened: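 Lung fibroblasts (human primary) dosed, 24 h; Collagen I by ELISA; positive-direction fit vs DMSO control. Parallel SRB total-protein staining (0.1% SRB, 10% TCA fixation, 560 nm) flags overt cytotoxicity.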

[8] = read-out: Collagen III, COL3A1 (gene 1281); test: BSK_MyoF_CollagenIII: BioMAP Diversity Plus: MyoF Assay for Collagen III Biomarker Activity (AID 2284239); details: primary human lung fibroblasts
Procedure, shortened: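 ELISA read-out of collagen III from human lung fibroblasts after 24 h of chemical treatment. The DMSO control served as negative control and baseline, with values fitted in the positive direction.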

[9] = read-out: Interleukin 17F (IL17F), IL17F (gene 112744); test: BSK_BT_xIL17F: BioMAP Diversity Plus: BT Assay for Interleukin 17F (IL17F) Biomarker Activity (AID 2284243); details: primary human B cells with PBMC
Procedure, shortened: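 Compound was added to co-cultures of human B cells and PBMC. After 24 hours, IL-17F released into the medium was measured with LumineX xMAP technology. Responses were then fitted upward relative to DMSO.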

[10] = read-out: Actin alpha 1 (ACTA1), ACTA1 (gene 58); test: BSK_MyoF_ACTA1: BioMAP Diversity Plus: MyoF Assay for Actin alpha 1 (ACTA1) Biomarker Activity (AID 2284244); details: primary human lung fibroblasts
Procedure, shortened: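 Lung fibroblasts, human primary, 24 h compound exposure → a-SMA ELISA. Positive-direction fit vs DMSO control.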

[11] = read-out: Interleukin 2 (IL2), IL2 (gene 3558); test: BSK_BT_xIL2: BioMAP Diversity Plus: BT Assay for Interleukin 2 (IL2) Biomarker Activity (AID 2284245); details: primary human B cells with PBMC
Procedure, shortened: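 B cell + PBMC co-culture (human primary), compound added, 24 h incubation; secreted IL-2 measured multiplexed on Luminex xMAP; gain-of-signal fit vs DMSO.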

[12] = UKN4_HCS_LUHMES_cell_viability: Viability Assessment in the University of Konstanz (UKN) Leist Lab Neurite Outgrowth Assay in human LUHMES cells (UKN4) (AID 2284232)
Procedure, shortened: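 Fluorescence intensity from high-content imaging of Hoechst H-33342/calcein-AM-stained cells served as the viability read-out. Human LUHMES precursors were differentiated 2 days, replated and treated 24 h; curves were fitted bidirectionally against DMSO.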

[13] = UKN2_HCS_IMR90_cell_viability: Viability Assessment in the University of Konstanz (UKN) Leist Lab Neural Crest Cell Migration Assay in human induced IMR90 Pluripotent Stem Cells (UKN2) (AID 2284233);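 further: viability of neural crest cells differentiated from IMR90 iPSC measured by calcein-AM fluorescence imaging; cells exposed to compound for 24 h after a 24 h migration phase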
Procedure, shortened: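 iPSC-derived (IMR90) neural crest cells seeded around silicone stoppers on PLO/laminin/fibronectin; after 24 h migration in N2-S with EGF/FGF, chemical added for 24 h. Calcein-AM/Hoechst stained 30 min, high-content imaged; bidirectional fit versus DMSO.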

[14] = CCTE_Mundy_HCI_Cortical_NOG_BPCount: CCTE's Neurite Outgrowth Assay in rat cortical cells for Branch Point Count, Mundy Lab (AID 2284237)
Procedure, shortened: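 Measured 50.33 h after dosing, this morphology endpoint uses rat primary cortical cultures labelled for betaIII-tubulin. Branch points are quantified by high-content imaging, with DMSO as negative control and baseline.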

[15] = CCTE_Mundy_HCI_hNP1_Casp3_7: CCTE's Caspase-Glo 3/7 Assay in human neuroprogenitor cells for Apoptosis, Mundy Lab (AID 2284240)
Procedure, shortened: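 Neuroepithelial-lineage stem cells from WA09 embryonic cells were treated with chemicals after 40–44 h of culture. Twenty-four hours later, caspase-3/7 activation was detected luminescently after a 30 min room-temperature reagent step, with DMSO as baseline.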

[16] = CCTE_Mundy_HCI_hNP1_CellTiter: CCTE's Cell Titer-Glo 2 Assay in human neuroprogenitor cells for Viability, Mundy Lab (AID 2284241; active means hit-call score of the fitted dose curve at least 0.9, where 1 is the maximum)
Procedure, shortened: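 Measures ATP content in human neural progenitors derived from WA09 embryonic cells. Read-out at 26.5 hours after dosing, with DMSO serving as the negative control and baseline.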

[17] = CCTE_Mundy_HCI_Cortical_Synap_Neur_Matur_NeuronCount: CCTE's Synaptogenesis and Neurite Maturation Assay in rat cortical cells for Neuron Count, Mundy Lab (AID 2284242; active means hit-call score of the fitted dose curve at least 0.9, where 1 is the maximum)
Procedure, shortened: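 Neuron number was scored by automated high-content imaging of Hoechst- and MAP2-labelled rat primary cortical cells. Glial growth was arrested with AraC at DIV 5, compounds were applied from DIV 7, and cultures ended at DIV 12.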

[18] = TAMU_PeakParms_SingleDonor1434_QT: Texas A&M University (TAMU) 1.5-hr Human Induced Pluripotent Stem Cell (iPSC)-derived Cardiomyocytes Calcium (Ca+2) Flux Assay for Cardiotoxicity: QT (decay-rise ratio) (AID 2284235; active means hit-call score of the fitted dose curve at least 0.9, where 1 is the maximum)
Procedure, shortened: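 iPSC-derived cardiomyocytes (single donor 1434) dosed at 0.2, 1, 10, 100 uM final in 0.5% DMSO, 90 min at 37C. Ca2+ flux fluorescence decay/rise ratio; EC05 (5% increase versus DMSO) as POD, excluding beat-arrest and severe-notch data.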

[19] = TAMU_HCS_1.5hr_SingleDonor1434_Cytotoxicity: Cytotoxicity Assessment using High-content Screening (HCS) Fluorescent Imaging for the Texas A&M University (TAMU) 1.5-hr Human Induced Pluripotent Stem Cell (iPSC)-derived Cardiotoxicity Assay (AID 2284234; active means hit-call score of the fitted dose curve at least 0.9, where 1 is the maximum)
Procedure, shortened: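 Human iPSC-derived cardiomyocytes dosed at 0.2, 1, 10, 100 uM final (0.5% DMSO) for 90 min at 37 C. Hoechst 33342-stained nuclei counted by 10x high-content imaging; POD is EC10, a 10% drop in total cell count versus DMSO.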

Measured: AC50

Sequence of Tumor necrosis factor (Homo sapiens) (P01375 whole entry, looked up): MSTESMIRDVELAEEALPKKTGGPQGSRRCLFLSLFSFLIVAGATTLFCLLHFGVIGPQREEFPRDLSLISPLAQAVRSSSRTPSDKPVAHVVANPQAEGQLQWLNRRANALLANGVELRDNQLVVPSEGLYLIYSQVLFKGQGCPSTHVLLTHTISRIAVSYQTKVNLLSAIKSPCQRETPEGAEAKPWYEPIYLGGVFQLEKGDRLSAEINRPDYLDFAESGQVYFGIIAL

O=C(O)C(F)(F)OC(F)(F)C(F)(F)OC(F)(F)C(F)(F)C(F)(F)C(F)(F)F
active: [7] 30 µM and 31.8 µM | [8] 42.2 µM and 44.1 µM
inactive: [1] | [2] | [3] | [4] | [5] | [6] | [9] | [10] | [11]

CCCCCCCCCCCCS
active: [6] 23100 nM | [7] 20 µM | [8] 27.9 µM | [10] 18.6 µM
inactive: [1] | [2] | [3] | [4] | [5] | [9] | [11]

O=S1(=O)CC(Cl)(Cl)C(Cl)(Cl)C1
active: [1] 329 nM | [2] 537 nM | [3] 416 nM | [4] 346 nM | [5] 749 nM | [6] 1420 nM | [7] 1.52 µM | [8] 1.89 µM | [9] 0.515 µM | [10] 1.13 µM | [11] 703 nM

COc1ccccc1NC(=O)CC(C)=O
not listed: [12] | [13] | [14] | [15] | [16] | [17] | [18] | [19]
inactive: all other assays above

C=C(C)C(=O)OCCC(F)(F)C(F)(F)C(F)(F)C(F)(F)C(F)(F)C(F)(F)C(F)(F)C(F)(F)F
not listed: [12] | [13] | [14] | [15] | [16] | [17] | [18] | [19]
inactive: all other assays above

Nc1ccc(N)c([N+](=O)[O-])c1
not listed: [12] | [13] | [14] | [15] | [16] | [17] | [18] | [19]
inactive: all other assays above

CC(C)Cc1ccc(C(C)C(=O)O)cc1 (stereo not drawn)
not listed: [18] | [19]
inactive: all other assays above

CC=CC(=O)C1=C(C)C=CCC1(C)C
not listed: [12] | [13] | [14] | [15] | [16] | [17] | [18] | [19]
inactive: all other assays above

NC(=O)c1c(Cl)cccc1Cl
not listed: [12] | [13] | [14] | [15] | [16] | [17] | [18] | [19]
inactive: all other assays above

CC(=O)OCC=C(C)CCC=C(C)CCC=C(C)C
active: [1] 20000 nM | [2] 37900 nM | [3] 30700 nM | [4] 20000 nM | [5] 36500 nM | [9] 30.3 µM | [11] 36400 nM
inactive: [6] | [7] | [8] | [10]

C=C(F)C(=O)OC(C(F)(F)F)C(F)(F)F
not listed: [12] | [13] | [14] | [15] | [16] | [17] | [18] | [19]
inactive: all other assays above

C=CC(=O)OCC(CO)(COC(=O)C=C)COC(=O)C=C
active: [1] 709 nM | [2] 1190 nM | [3] 994 nM | [4] 1090 nM | [5] 1880 nM | [6] 964 nM | [7] 2.35 µM | [8] 1.25 µM | [9] 1.15 µM | [10] 1.39 µM | [11] 1270 nM

OCC(F)(OC(F)(F)C(F)(OC(F)(F)C(F)(F)C(F)(F)F)C(F)(F)F)C(F)(F)F (stereo not drawn)
active: [1] 5290 nM | [2] 3330 nM | [5] 4920 nM | [6] 6210 nM | [7] 5.55 µM and 3.38 µM | [8] 5.14 µM and 4.82 µM | [9] 5.47 µM and 5.77 µM | [10] 3.43 µM and 4.31 µM | [11] 4970 nM
inactive: [1] | [2] | [3] | [4] | [5] | [6] | [11]

N[C@@H](CCC(=O)O)C(=O)O
inactive: [14] | [15] | [16] | [17]

O=C1OC2(c3ccc(O)cc3Oc3cc(O)ccc32)c2ccccc21
active: [1] 35500 nM
inactive: [2] | [3] | [4] | [5] | [6] | [7] | [8] | [9] | [10] | [11]

CNC(=C[N+](=O)[O-])NCCSCc1ccc(CN(C)C)o1
inactive: [18]

CC/C(=C(\c1ccccc1)c1ccc(OCCN(C)C)cc1)c1ccccc1
inactive: [18]
active: [19] 82100 nM

CC(=O)OC(C)(C)C1CC=C(C)CC1 (stereo not drawn)
not listed: [12] | [13] | [14] | [15] | [16] | [17] | [18] | [19]
inactive: all other assays above
